14 compounds from ChEMBL document CHEMBL1961873, “Compounds: GSK PKIS; Assays: Nanosyn kinase panel” (2012) can be followed below.

Assay [1] has as its target T1, Serine/threonine-protein kinase Nek9 (Homo sapiens) (UniProt Q8TD19).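 Further: each value is a mean percent inhibition of NEK9.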
T1 sequence (whole entry): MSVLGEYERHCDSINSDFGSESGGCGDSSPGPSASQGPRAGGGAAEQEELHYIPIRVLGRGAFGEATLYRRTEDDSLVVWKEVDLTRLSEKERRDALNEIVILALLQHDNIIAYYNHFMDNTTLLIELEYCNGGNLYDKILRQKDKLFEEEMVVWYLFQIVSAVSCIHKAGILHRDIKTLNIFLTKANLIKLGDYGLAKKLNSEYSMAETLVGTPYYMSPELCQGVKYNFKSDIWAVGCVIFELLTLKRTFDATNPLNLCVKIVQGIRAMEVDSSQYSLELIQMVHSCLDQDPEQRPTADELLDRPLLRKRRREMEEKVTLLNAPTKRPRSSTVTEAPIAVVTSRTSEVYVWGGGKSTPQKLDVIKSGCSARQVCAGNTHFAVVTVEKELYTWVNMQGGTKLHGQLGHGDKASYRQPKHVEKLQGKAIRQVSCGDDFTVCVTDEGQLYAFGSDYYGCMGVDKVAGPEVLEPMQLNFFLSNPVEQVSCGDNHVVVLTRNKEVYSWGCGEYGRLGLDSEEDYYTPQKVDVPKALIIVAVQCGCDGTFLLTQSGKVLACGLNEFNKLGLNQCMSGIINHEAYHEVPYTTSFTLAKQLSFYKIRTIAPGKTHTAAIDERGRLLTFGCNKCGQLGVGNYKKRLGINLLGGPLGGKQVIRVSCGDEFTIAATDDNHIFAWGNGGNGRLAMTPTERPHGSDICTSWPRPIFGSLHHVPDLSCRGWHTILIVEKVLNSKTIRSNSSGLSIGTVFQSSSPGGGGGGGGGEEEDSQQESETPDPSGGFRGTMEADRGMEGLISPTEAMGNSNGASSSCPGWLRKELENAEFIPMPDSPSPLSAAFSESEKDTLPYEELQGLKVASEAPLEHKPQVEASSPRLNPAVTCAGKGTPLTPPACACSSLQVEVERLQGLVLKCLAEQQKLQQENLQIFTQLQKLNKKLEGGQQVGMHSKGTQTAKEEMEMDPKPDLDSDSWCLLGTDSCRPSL
To be noted: at 1 µM.

Assay [2] deals with Serine/threonine-protein kinase PLK1 (Homo sapiens) (UniProt P53350). The following applies: at 0.1 µM.
Sequence of Serine/threonine-protein kinase PLK1 (Homo sapiens) (P53350 whole entry): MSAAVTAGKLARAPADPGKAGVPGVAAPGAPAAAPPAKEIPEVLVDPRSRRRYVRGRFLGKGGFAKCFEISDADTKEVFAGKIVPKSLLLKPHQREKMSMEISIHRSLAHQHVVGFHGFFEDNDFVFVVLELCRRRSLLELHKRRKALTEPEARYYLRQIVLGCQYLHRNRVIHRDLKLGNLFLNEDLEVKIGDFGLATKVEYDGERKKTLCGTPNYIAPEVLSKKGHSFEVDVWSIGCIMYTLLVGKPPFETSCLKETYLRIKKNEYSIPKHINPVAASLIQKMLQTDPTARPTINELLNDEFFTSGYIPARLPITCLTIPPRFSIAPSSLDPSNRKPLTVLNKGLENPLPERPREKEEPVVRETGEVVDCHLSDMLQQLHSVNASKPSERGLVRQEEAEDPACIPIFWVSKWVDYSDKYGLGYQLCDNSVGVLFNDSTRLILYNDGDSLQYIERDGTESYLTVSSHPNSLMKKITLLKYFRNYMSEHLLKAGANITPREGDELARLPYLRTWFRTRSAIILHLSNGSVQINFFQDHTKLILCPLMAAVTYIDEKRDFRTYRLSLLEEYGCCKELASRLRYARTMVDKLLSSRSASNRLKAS
Assay [3] shares this target. The following applies: at 1 µM.
Assay [4] has as its target T2, Dual specificity protein kinase TTK (Homo sapiens) (UniProt P33981).
T2 sequence (whole entry): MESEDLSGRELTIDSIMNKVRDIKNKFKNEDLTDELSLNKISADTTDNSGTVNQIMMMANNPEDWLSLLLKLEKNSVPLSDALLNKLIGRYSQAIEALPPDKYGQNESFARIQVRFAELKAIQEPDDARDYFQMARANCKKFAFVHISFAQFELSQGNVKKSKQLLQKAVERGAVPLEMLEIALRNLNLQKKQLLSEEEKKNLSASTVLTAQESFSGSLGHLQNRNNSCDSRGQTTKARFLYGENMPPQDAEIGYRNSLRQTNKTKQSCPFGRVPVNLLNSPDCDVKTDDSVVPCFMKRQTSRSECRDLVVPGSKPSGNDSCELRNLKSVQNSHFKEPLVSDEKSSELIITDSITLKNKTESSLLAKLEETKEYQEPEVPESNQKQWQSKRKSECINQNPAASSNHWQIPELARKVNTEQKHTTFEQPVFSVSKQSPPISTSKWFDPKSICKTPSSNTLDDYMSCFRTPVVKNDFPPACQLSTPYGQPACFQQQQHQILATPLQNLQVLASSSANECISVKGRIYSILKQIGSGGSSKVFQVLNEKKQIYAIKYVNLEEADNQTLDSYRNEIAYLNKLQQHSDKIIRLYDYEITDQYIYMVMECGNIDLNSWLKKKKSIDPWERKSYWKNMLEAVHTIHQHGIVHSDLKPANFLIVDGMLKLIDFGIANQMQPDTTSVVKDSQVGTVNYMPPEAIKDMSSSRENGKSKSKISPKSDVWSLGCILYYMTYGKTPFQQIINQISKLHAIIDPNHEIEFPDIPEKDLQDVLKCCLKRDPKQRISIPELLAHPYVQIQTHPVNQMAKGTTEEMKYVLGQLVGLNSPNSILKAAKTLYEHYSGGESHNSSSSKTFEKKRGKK
To be noted: at 0.1 µM.

In assay [5] the test system is T3, Receptor-type tyrosine-protein kinase FLT3 (Homo sapiens), P36888 [D835Y].
T3 sequence (whole entry): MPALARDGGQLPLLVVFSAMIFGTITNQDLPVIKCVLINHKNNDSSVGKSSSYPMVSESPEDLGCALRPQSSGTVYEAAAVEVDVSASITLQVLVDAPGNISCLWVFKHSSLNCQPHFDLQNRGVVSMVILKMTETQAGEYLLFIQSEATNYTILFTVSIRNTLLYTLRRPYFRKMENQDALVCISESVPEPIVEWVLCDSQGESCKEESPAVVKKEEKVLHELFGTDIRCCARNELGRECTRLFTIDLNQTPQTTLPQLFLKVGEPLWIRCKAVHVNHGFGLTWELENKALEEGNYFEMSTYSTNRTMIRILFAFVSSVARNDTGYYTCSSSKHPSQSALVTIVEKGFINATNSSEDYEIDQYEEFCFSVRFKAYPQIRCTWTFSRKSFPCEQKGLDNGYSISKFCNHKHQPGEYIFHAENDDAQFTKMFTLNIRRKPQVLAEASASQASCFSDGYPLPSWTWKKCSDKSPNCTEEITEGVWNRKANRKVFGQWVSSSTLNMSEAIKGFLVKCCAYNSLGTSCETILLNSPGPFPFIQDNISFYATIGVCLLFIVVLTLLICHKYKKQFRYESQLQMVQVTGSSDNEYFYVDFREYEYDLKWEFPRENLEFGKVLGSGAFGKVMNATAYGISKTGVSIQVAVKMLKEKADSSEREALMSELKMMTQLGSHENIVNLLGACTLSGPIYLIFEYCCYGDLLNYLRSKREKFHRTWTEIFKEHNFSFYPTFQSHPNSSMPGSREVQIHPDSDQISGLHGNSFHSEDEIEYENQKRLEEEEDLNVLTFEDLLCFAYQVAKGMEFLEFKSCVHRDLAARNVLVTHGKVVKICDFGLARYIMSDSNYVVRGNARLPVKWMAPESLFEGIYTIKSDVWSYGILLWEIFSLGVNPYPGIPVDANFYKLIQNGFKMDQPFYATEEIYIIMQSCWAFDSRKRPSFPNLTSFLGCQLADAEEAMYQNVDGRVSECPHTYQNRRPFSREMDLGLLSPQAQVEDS
To be noted: at 1 µM.

The target of assay [6] is Vascular endothelial growth factor receptor 3 (Homo sapiens) (UniProt P35916). The following applies: at 0.1 µM.
Sequence of Vascular endothelial growth factor receptor 3 (Homo sapiens) (P35916 whole entry): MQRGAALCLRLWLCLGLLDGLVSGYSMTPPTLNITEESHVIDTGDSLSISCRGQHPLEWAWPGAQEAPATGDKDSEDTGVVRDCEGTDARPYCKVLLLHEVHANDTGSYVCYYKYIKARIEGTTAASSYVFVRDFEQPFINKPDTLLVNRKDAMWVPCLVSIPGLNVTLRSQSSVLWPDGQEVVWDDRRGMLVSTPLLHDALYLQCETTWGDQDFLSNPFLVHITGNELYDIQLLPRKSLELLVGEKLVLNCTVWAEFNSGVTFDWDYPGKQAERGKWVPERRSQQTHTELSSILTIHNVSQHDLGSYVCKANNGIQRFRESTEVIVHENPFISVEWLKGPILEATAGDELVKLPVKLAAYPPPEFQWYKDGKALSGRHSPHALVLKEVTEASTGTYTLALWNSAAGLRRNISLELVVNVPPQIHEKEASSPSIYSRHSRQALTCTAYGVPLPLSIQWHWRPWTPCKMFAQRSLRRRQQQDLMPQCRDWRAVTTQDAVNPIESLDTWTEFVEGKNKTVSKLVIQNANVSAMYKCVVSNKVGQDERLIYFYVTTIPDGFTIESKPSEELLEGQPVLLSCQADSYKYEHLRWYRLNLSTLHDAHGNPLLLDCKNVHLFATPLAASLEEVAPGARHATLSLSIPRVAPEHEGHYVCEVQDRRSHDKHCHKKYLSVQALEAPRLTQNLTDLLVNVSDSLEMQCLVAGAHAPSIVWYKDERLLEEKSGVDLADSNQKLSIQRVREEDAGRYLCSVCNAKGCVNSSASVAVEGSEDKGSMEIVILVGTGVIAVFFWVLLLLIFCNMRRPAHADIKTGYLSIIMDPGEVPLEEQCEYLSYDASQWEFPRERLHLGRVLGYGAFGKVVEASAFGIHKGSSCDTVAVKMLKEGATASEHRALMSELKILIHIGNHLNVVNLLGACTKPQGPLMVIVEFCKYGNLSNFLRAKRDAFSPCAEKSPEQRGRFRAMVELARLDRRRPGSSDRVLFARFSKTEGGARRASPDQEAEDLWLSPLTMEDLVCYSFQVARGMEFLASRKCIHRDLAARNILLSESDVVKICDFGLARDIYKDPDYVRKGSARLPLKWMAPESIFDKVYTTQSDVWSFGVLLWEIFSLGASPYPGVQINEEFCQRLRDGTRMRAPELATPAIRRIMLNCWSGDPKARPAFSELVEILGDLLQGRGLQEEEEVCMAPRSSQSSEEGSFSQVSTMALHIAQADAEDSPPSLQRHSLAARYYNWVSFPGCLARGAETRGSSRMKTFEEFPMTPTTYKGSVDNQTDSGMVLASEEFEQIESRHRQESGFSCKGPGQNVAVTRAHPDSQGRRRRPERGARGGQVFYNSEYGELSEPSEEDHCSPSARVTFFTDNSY
Assay [7] has as its target Macrophage colony-stimulating factor 1 receptor (Homo sapiens) (UniProt P07333). To be noted: at 0.1 µM.
The target is the same in assay [8]. The following applies: at 1 µM.
Assay [9] concerns the target Tyrosine-protein kinase Fyn (Homo sapiens) (UniProt P06241). The following applies: at 0.1 µM.
Assay [10] deals with Vascular endothelial growth factor receptor 3 (Homo sapiens) (UniProt P35916). To be noted: at 1 µM.

By inhibition is commonly meant the change of the read-out against control, counted positive when it falls.

Sequence of Macrophage colony-stimulating factor 1 receptor (Homo sapiens) (P07333 whole entry): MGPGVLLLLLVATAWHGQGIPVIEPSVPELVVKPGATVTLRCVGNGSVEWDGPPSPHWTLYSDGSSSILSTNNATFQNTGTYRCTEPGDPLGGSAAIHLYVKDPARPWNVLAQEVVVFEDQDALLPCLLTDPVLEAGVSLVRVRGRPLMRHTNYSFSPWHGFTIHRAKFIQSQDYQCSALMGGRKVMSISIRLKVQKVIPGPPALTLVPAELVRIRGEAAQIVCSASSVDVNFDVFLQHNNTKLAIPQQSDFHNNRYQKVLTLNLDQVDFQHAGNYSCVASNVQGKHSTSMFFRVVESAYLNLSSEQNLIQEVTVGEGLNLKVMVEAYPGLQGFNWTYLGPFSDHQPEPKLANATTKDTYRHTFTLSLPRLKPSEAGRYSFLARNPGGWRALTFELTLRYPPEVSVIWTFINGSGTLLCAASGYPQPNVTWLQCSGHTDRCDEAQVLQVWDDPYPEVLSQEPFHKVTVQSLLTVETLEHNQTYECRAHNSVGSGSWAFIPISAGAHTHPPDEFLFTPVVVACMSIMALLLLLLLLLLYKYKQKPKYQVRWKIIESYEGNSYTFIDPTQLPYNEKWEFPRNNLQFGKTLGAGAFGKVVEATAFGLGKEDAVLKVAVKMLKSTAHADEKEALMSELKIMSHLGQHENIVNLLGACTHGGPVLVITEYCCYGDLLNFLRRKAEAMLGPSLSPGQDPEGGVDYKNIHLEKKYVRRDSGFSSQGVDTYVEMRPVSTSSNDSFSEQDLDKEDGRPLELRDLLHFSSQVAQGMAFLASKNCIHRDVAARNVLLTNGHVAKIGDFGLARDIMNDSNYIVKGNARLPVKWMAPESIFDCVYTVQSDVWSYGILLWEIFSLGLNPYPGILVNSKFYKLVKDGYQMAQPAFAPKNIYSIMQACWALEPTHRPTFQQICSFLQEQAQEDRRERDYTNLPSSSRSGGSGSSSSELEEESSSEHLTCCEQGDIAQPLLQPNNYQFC
Sequence of Tyrosine-protein kinase Fyn (Homo sapiens) (P06241 2-537 limits assumed): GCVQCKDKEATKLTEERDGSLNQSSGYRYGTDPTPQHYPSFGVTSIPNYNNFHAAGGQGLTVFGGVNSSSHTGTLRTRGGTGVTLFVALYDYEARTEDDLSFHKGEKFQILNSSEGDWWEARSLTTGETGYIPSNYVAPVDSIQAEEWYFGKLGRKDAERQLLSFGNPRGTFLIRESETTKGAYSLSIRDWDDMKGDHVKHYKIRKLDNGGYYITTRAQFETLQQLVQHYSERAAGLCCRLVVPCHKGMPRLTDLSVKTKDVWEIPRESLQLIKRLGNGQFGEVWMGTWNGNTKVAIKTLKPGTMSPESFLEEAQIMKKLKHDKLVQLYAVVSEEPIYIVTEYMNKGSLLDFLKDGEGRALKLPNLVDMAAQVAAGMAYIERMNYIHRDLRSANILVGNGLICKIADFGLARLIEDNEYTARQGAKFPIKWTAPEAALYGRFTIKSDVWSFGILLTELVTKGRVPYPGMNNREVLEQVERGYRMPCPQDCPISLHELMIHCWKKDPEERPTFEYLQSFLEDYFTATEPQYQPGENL

On to `Fc1ccc(-c2ncn(C3CCNCC3)c2-c2ccnc(Oc3ccccc3)n2)cc1`, for which the inhibition is 5.18% in assay [1]; 3.38% in assay [2]; 3.09% in [3]; 6.21% in assay [4]; -0.44% in [5]; -7.44% in [6]. For the same compound, the inhibition was -0.76% in assay [7], 3.02% in assay [8] and -2.88% in assay [9].
Regarding `COc1cccc(COc2cc(-n3cnc4ccccc43)sc2C(N)=O)c1`, the inhibition in assay [1] is 8.39%; in assay [2], 66.5%; in assay [3], 92.2%; in assay [4] it was 3.72%; in assay [5], -4.13%; in [6], -2.19%. Further, the inhibition in [10] is 4.75%; in assay [7] it was -8.31%; in [8], -1.4%; in assay [9], 0%.
Consider `COc1cccc(-n2ncc3c(N/N=C/c4ccncc4)ncnc32)c1`, for which the inhibition in [1] was 6.71%; in [2], 2.19%; in assay [3], 3.32%; in [4] it was 8.59%; in assay [5], 52.1%; in [6], 9.86%. For the same compound, the inhibition in [10] came to 38.4%; in assay [7], 6.17%; in assay [8], 30.2%; in assay [9], 26.5%.
Consider `CCn1c(-c2nonc2N)nc2c(C#CC(C)(C)O)ncc(OCC3CCNCC3)c21`, for which the inhibition was 8.54% in [1]; 4.55% in assay [2]; 3.24% in assay [3]; 9.22% in assay [4]; 0.35% in assay [5]; -2.47% in [6]. Also, the inhibition in assay [10] is 34.8%; in assay [7], 1.63%; in assay [8], 1.19%; in assay [9], -4.47%.
Take `CCn1c(-c2nonc2N)nc2c(C#CC(C)(C)O)ncc(OC[C@@H]3CCCN3)c21`: the inhibition was 0.02% in [1]; -0.2% in [2]; -3.86% in assay [3]; 4.43% in assay [4]; -3.96% in assay [5]; 4.88% in [6]. In addition, the inhibition in assay [10] was 33.9%; in assay [7] it was -2.54%; in [8], 1.4%; in assay [9], 0.24%.
Consider `NC(=O)c1sc(-n2cnc3cc(C(F)(F)F)ccc32)cc1OCc1ccccc1Br`, for which the inhibition is 10.3% in [1]; 21% in assay [2]; 69.5% in assay [3]; 2.94% in [4]; 4.97% in assay [5]; 2.24% in assay [6]. Also, the inhibition in assay [10] is 4.4%; in assay [7] it was -0.7%; in [8], 3.85%; in [9] it was 2.13%.
As to `COc1cc(C=NNc2ncnc3c2cnn3Cc2ccccc2)ccc1O`, the inhibition was -0.84% in assay [1]; -3.5% in assay [2]; -2.85% in assay [3]; -6.4% in [4]; 2.91% in assay [5]; 0.12% in assay [6]. Also, the inhibition amounted to 0.41% in assay [10], 14.5% in [7], 58.7% in assay [8] and 6.12% in assay [9].
`NS(=O)(=O)c1ccc(-c2ccc3c(NC(=O)C4CC4)n[nH]c3c2)cc1`: the inhibition in assay [1] worked out at 3.68%; in [2] it was 2.16%; in assay [3], 2.23%; in [4], 2.82%; in assay [5], 8.24%; in assay [6], 0.96%. For the same compound, the inhibition in assay [10] was 1.51%; in [7], 0.18%; in [8], 1.78%; in [9], 1.45%.
Consider `Cc1cc(-c2ccco2)cc(C)c1/C=C/c1cncc(-c2nn[nH]n2)c1`, for which the inhibition in assay [1] was 1.42%; in [2], 1.22%; in [3] it was 0.57%; in assay [4], 4.5%; in [5], -2.85%; in [6] it was 1.37%. Besides, the inhibition was 2.25% in assay [10], -0.94% in assay [7], 2.32% in assay [8] and 1.3% in assay [9].
For the compound `CCn1c(-c2nonc2N)nc2c(C#CC(C)(C)O)nc(O[C@@H](CN)c3ccccc3)cc21`, the inhibition in assay [1] was -1.03%; in [2] it was 0.95%; in assay [3] it was 0.24%; in [4] it was 3.8%; in assay [5], 2.22%; in assay [6], 58.4%. The inhibition was determined as 93.8% in assay [10], 0.67% in [7], 1.9% in [8] and 3.24% in [9].
With `NS(=O)(=O)c1ccc(N/C=C2\C(=O)Nc3ccc4ncsc4c32)cc1`, the inhibition in assay [1] amounted to 22.4%; in assay [2], 4.2%; in assay [3], 4.96%; in [4], 40.1%; in assay [5] it was 81.1%; in assay [6], 38.2%. The inhibition is 93.1% in assay [10], 29.5% in assay [7], 58.6% in [8] and 2.85% in assay [9].
Regarding `Nc1nonc1-c1nc2cnccc2n1C1CCCCC1`, the inhibition in assay [1] is -2.86%; in [2] it was -2.48%; in assay [3], -0.5%; in assay [4], -1.57%; in assay [5] it was 19.7%; in assay [6], 4.11%. Moreover, the inhibition in [10] was determined as 16.7%; in assay [7], 27.4%; in assay [8] it was 76.3%; in assay [9], 2.06%.
Consider `COc1cc2c(cc1Nc1nc(Nc3ccsc3C(N)=O)c3cc[nH]c3n1)N(C(=O)CN(C)C)CCC2`, for which the inhibition is -3.87% in assay [1]; 86.3% in [2]; 97.1% in assay [3]; 9.22% in [4]; 5.44% in [5]; 55% in assay [7]. Further, the results for the inhibition in assay [8] and in [9] were 82.8% and 2.02%, respectively.
Take `CCn1c(-c2nonc2N)nc2c(C#CCN)ncc(OCCCN)c21`: the inhibition was -9.04% in assay [1]; -5.66% in assay [2]; -6.34% in assay [3]; -4.74% in [4]; 7.13% in assay [5]; -2.4% in [6]. For the same compound, the inhibition in assay [10] is 1.59%; in assay [7], -1.23%; in assay [8], 0.9%; in assay [9] it was 0.54%.
